Hits are enriched below; roughly 7.4% of the tested compounds scored in any of these assays.
Luc counter: Kinase-Glo luciferase inhibition (counter-screen); hit rate 0.28% among 200,000; Kinase-Glo luciferase, ATP luminescence, 8 min; AID 1379; Potency, µM (series often up to 38.3 µM), hits mostly inhibitors; note: nearly all actives have a fitted effect of over 60% in size
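Inhibition of Kinase-Glo luciferase light generation was assessed at 10 uM ATP in pH 7.2 imidazole buffer, with luminescence measured after eight minutes at ambient temperature.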
Rab9 prom act: activators of Rab9 promoter | Huh7 Rab9 promoter-luciferase reporter, luminescence, 24 h | hit rate 2.8% among 320,000 | Potency, µM (titrated, usually from 9.22 µM), most hits filed as activators; note: nearly all actives have a fitted effect of over 60% in size
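Cell-based reporter: Huh7 stable for Rab9 promoter-driven luciferase, plated in reduced-serum medium with 10% FBS at 1500 cells/well, compound-treated 24 h at 37 °C, luminescence read after 10 min reagent.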
SMN2 splice up: SMN2 splice variant enhancement; HEK293 SMN2-luciferase splicing reporter, luminescence, 30-36 h; Potency, µM (titrated, usually from 46.1 µM), most hits filed as activators; hit rate 2.8% among 210,000; note: nearly all actives have a fitted effect of over 55% in size
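HEK293 cells carry an SMN2 minigene-luciferase reporter in which exon 7 inclusion puts luciferase in frame. Cells were seeded at 2000 cells/well, attached for 10-12 hours, then exposed to compounds for 30-36 hours at 37C before ONE-Glo luminescence.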
NPC1 promoter act: activators of NPC1 promoter. Huh7 NPC1 promoter luciferase reporter, 24 h. Potency, µM (highest dose often 9.22 µM), actives largely listed as activators. hit rate 2.4% among 320,000. AID 485313; note: nearly all actives have a fitted effect of over 60% in size
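Quantitative HTS used a cell-based reporter: Huh7 cells stably bearing the NPC1 promoter upstream of luciferase were treated with compounds for 24 h, and promoter activation was read as luminescence.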
ELG1 genotox: inducers of genotoxicity in HEK293T ELG1-luciferase cells; HEK293T ELG1-luciferase reporter, luminescence, 16 h; Potency, µM (doses to about 46 µM), hits mostly activators; hit rate 1.3% among 330,000; note: nearly all actives have a fitted effect of over 60% in size
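ELG1-luciferase HEK293T cells, 2,000/well; compound pinned in; 16 hr, 37 °C, 5% CO2; ONE-Glo, 30 min RT; luminescence on CCD imager.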
FLuc counter: inhibits or activates purified firefly luciferase, miR-21 counter-screen. P08659. purified FLuc, Km substrates, luminescence inhibition. Potency, µM (highest dose often 57.5 µM), usual class: inhibitors. hit rate 6.9% among 360,000; note: nearly all actives have a fitted effect of over 55% in size
Target sequence (P08659 whole entry, looked up): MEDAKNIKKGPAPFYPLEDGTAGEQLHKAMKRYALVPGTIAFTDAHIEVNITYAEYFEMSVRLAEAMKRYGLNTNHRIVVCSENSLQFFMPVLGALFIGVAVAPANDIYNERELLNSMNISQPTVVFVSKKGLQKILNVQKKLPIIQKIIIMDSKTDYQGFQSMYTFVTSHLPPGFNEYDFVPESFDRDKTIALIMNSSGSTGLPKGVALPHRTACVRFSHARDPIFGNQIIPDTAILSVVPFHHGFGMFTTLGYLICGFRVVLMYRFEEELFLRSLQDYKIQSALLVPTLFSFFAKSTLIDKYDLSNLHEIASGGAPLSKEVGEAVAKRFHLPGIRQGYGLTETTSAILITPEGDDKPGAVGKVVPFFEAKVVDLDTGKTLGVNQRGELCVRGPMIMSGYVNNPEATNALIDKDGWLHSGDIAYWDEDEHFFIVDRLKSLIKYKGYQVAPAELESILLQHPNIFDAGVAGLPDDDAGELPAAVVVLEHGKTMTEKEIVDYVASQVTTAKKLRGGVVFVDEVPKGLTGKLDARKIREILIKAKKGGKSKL
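Purified P. pyralis luciferase (10nM final) with 10uM D-luciferin and 10uM ATP (Km levels) in 50mM Tris acetate pH 7.5, 10mM Mg acetate, 0.01% Tween-20, 0.05% BSA; qHTS 6-point titration, ~60 µM downward; luminescence read.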
Numbers stand for hits; – = inactive; ? = inconclusive; · = not tested or not shown; [ ] = dose if it differs, or a comment. Calls come from the whole dose curve; as a rule, active = well fitted curve in the direction sought with a large enough effect; inconclusive = small, poorly fitted or top-dose-only effect, or another doubt; inactive = no such curve, though single readings can be large; an effect the other way counts as inactive or inconclusive.

SMILES | Luc counter | Rab9 prom act | SMN2 splice up | NPC1 promoter act | ELG1 genotox | FLuc counter
CCc1cc(C(=O)COc2ccc(F)cc2)c(O)cc1O | · | – | · | – | – | ?
Cc1[nH]c2ccc(C(=O)Nc3ccc(F)cc3)cc2c1C | · | · | · | · | · | 24µM
CCN1CCN(C(=O)/C=C/c2ccc3c(c2)OCO3)CC1 | – | – | · | – | – | –
O=C(Nc1sc2c(c1C(=O)O)CCCCC2)c1ccccc1 | ? | 0.89µM | · | 2.8µM | – | 4.8µM
CCOC(=O)c1c(C)[nH]c(C)c1S(=O)(=O)N(C)CC(=O)N1CCN(c2ccccc2OC)CC1 | · | · | · | · | · | –
COc1cccc(/C=N/NC(=O)c2ccc(=O)[nH]n2)c1O | · | – | · | – | – | 3.38µM
COc1ccc(OC)c(Nc2cc(C(=O)NCc3ccccc3)c3ccccc3n2)c1 | · | · | – | · | · | –
CCN(C(=O)c1cc2ccccc2oc1=O)c1ccccc1 | – | ? | – | ? | 9.2µM | 9.5µM
Cc1c(C(=O)Nc2nc(-c3ccc(F)cc3)ns2)oc2ccc(Br)cc12 | · | · | – | · | · | –
COc1ccc(/C=C/C(=O)c2cc(Cl)ccc2O)c(OC)c1 | · | – | · | ? | – | 10.7µM
Cc1ccc2oc(-c3cccc(NC(=O)C4CCCO4)c3)nc2c1 (configuration not stated) | – | – | 13µM | – | 21µM | 4.3µM
CC(C)(C)c1ccc(C(=O)CCCN2CCC(OC(c3ccccc3)c3ccccc3)CC2)cc1 | · | – | · | – | · | ·
CC(=O)Nc1ccc(N=Cc2ccc(OCc3ccccc3)cc2)cc1 | – | – | ? | – | ? | 24µM
N#Cc1ccc(C(=O)Nc2ccn(-c3ccccc3)n2)cc1 | – | – | – | – | – | ?
C(=N\Nc1nncn1/N=C/c1ccco1)/c1ccco1 | · | – | · | – | – | –
O=C(Nc1ccc2c(c1)OCCO2)c1ccccc1F | ? | 0.562µM | 12.6µM | 0.794µM | 1.84µM | 3.38µM
CCCN(C(=O)c1cc2c(=O)oc3ccccc3c2s1)c1ccccc1C | · | · | – | · | · | –
CCOC(=O)c1ccc(Nc2cc(C)nc(-c3ccccc3)n2)cc1 | · | – | · | – | – | –
COc1ccc(-n2nnc(C(=O)Nc3ccccc3F)c2N)cc1 | · | · | 7.1µM | · | · | 2.4µM
CCCCc1ccc(-n2nc3ccc(NC(=O)c4cc5ccccc5o4)cc3n2)cc1 | · | · | – | · | · | –
COc1ccc(-c2nc3sc(CCNC(=O)c4cc(OC)c(OC)c(OC)c4)c(C)n3n2)cc1 | · | · | · | · | · | 11µM
O=C(N/N=C/c1ccncc1)c1ccc(NC(=O)c2ccc(Cl)cc2)cc1 | – | – | – | – | ? | –
O=C(NCCc1ccc(F)cc1)Nc1ccc2c(c1)OCO2 | – | 2.8µM | · | ? | – | ?
O=C(COc1ccccc1)Nc1ccccc1C(=O)OCc1cc(=O)n2nc(C3CC3)sc2n1 | · | · | · | · | · | 21µM
Cc1c(C(=O)N2CCCCCC2)c(S(=O)(=O)Nc2ccc(OC(F)(F)F)cc2)c(C)n1C | · | · | · | · | · | –
SMILES | Luc counter | Rab9 prom act | SMN2 splice up | NPC1 promoter act | ELG1 genotox | FLuc counter
CCc1ccc(NS(=O)(=O)c2[nH]ncc2C(=O)OC)cc1 | · | · | – | · | · | –
O=C(Nc1ccc(OC(F)(F)F)cc1)c1cnc2n(c1=O)CCS2 | – | – | – | ? | 7.3µM | –
Cc1ccc(S(=O)(=O)Nc2nc3ccc(N)cc3s2)cc1 | · | – | · | – | – | –
CC(C)Sc1ncc(Cl)c(C(=O)Nc2nc3ccc(S(C)(=O)=O)cc3s2)n1 | · | · | – | · | · | ?
Cc1ccc(CNC(=O)c2ccc(Cn3c(SCc4ccc(F)cc4)nc4cccnc43)cc2)o1 | · | · | – | · | · | 3.8µM
O=C(Nc1ncc([N+](=O)[O-])s1)c1cccs1 | · | 1µM | · | 0.89µM | ? | 8.5µM
O=C(Cn1cnc2ccccc2c1=O)Nc1ccc2c(c1)OCO2 | – | ? | ? | – | ? | 19µM
Cc1cc(C(=O)OCc2nnc(-c3ccccc3)o2)c(C)n1-c1ccccc1 | – | – | – | – | – | ?
COc1cccc(NC(=O)Nc2ccc(Br)cn2)c1 | · | 3.2µM | · | ? | ? | ?
O=C(O)C1CCCCC1C(=O)Nc1ccc(-c2ccccc2)cc1 (configuration not stated) | – | ? | – | – | ? | 17µM
CCOc1ccccc1NC(c1nnc(-c2ccccc2)o1)c1ccc(F)cc1Cl (configuration not stated) | · | · | – | · | · | –

Assay outcomes: PubChem, National Center for Advancing Translational Sciences (NCATS)
